# The whole screen tested about 400,000 compounds, of which about 13,000 (3.2%) were called active. About 18% were inconclusive and are not listed. The list comes from a sample in which actives are over-represented; it also holds similar structures and randomly drawn compounds. Values without a mark were called inactive. Calls follow the shape of the dose curve; as a rule, active = well fitted cell-killing curve with a large enough effect; inconclusive = small, poorly fitted or top-dose-only effect, or effect the other way; inactive = flat fitted curve, though single readings scatter.
# Assay: qHTS assay for MDR1-selective chemotherapeutics: Primary screen using the drug-selected MDR subline cells KB-V1; also: nearly all actives have a fitted effect of over 60% in size
# Details: KB-V1 MDR cells viability, CellTiter-Glo, 72 h; series mostly up to 46.1 µM; activity change, negative = cytotoxicity: at the top concentration
# Source text: A prime difficulty in effectively treating cancer is the development of cellular resistance to multiple structurally unrelated anticancer drugs, a phenomenon known as multidrug resistance (MDR). […] Numerous strategies to overcome P-gp-mediated MDR have been explored, including the design of drugs that evade recognition and efflux, and development of inhibitors to block efflux and restore drug accumulation. […] An alternative approach is to exploit resistance by identifying drugs that target MDR cells over the non-resistant parental cells from which they were selected. […] The development of MDR1-selective agents represents a new strategy for resolving multidrug resistance, as it remains a long-standing clinical challenge for cancer chemotherapy.
# Our goal is to identify compounds that selectively kill P-gp-expressing MDR cells. We will identify MDR1-selective compounds by comparing toxicity of compounds in the screening library against parental, drug-naive (KB-3-1) adenocarcinoma cells as well as their drug-selected MDR sub-line (KB-V1). The differential toxicity of compounds against these two cell lines will be used to identify MDR1-selective compounds, whose cytotoxicity is potentiated, rather than diminished, by P-gp expression. This assay will be utilized to conduct a quantitative high-throughput screen (qHTS) in collaboration with the NIH Chemical Genomics Center to identify selective agents, and probe hits arising from the screen will be validated using secondary assays and characterized through a well-established follow-up research program. This screen was run against the entire NCGC library collection of about 400,000 compounds.
# NIH Molecular Libraries Probe Production Network [MLPCN]
# NIH Chemical Genomics Center [NCGC]
# PI: Michael Gottesman, National Cancer Institute, NIH
# Briefly, 5 microL of media containing either KB-V1 cells (columns 1-2, 4-48) are dispensed into Greiner white, treated solid-bottom 1536-well assay plates (media-only control is added to column 3). Compounds are then transferred via Kalypsys pin tool equipped with 1536-pin array (10 nL slotted pins, V&P Scientific, San Diego, CA). Following addition of compound, the plates are incubated at 37 degrees C for 72 hours. CellTiter-Glo (2.5 µL/well) is then added, and the plates are read in a ViewLux reader (Perkin-Elmer, clear luminescence filter, 1 second exposure, 1x binning) following a 10 minute incubation. All cells are dispensed in DMEM phenol-red free media containing 10% FBS.
# Library plates were screened starting from the lowest and proceeding to the highest concentration. Vehicle-only plates, with DMSO being pin-transferred to columns 5-48, will be inserted uniformly at the beginning and the end of each library in order to monitor and record any shifts in the background, which can be affected by reagent dispensers or loss in enzyme activity over time. Screening data will be corrected, normalized, and concentration-effect relationships will be derived by using publicly-available NCGC, NCATS curve fitting algorithms (http://ncgc.nih.gov/pub/openhts).
# % is scaled to controls: 0 for no effect and ±100 for the full control effect; potency is read from the fitted curve at half-maximal effect.
Compound,"activity change, negative = cytotoxicity",Potency
CCCCc1c(-c2ccc(Br)cc2)ncn1CCc1ccccc1OC,–,20.6 µM (active)
CC1(C)OC(=O)C2=C(C[C@@H](C3CCCCC3)O[C@@H]2c2ccc(Cl)cc2)O1,-23%,–
Cc1ccc(C(=O)NC(C)C(c2cccs2)N2CCOCC2)cc1C (centres undefined),-8.87%,–
Cc1ccc(-c2noc(CSc3nnc(-c4ccc(Cl)cc4)n3C)n2)cc1,0%,–
Cc1cc(NC(=O)CSc2nnnn2-c2ccc(F)cc2)no1,16.9%,–
O=C(c1cnn(-c2ccc(Cl)cc2)c1)c1ccccc1O,-26.8%,–
CCc1ccc(NC(=O)CSc2nc3ccccc3c(=O)n2CCN2CCOCC2)cc1,–,8.2 µM (active)
CCOc1ccccc1NC(=O)Cn1c(=O)n(Cc2ccccc2)c(=O)c2c(C)c(C(=O)N(C)C)sc21,13.6%,–
Cc1ccccc1CS(=O)(=O)CC1(O)CCN(C(=O)c2cccc(C(F)(F)F)c2)CC1,–,14.6 µM (active)
CCn1c(=O)c(=O)n(CC)c2cc(N3CCCCC3)c(NC(=O)c3cccc(F)c3)cc21,-3.16%,–
CC(=O)c1ccc(NC(=O)CSc2nc(-c3ccccc3F)nc3c2c(=O)n(C)c(=O)n3C)cc1,27.3%,–
COc1ccc2cc(CNc3ccc(OC)c(OC)c3)c(=O)n(CC(=O)Nc3ccccc3F)c2c1,-29.6%,–
Clc1ccccc1CSc1nnc(-c2ccco2)c(-c2ccco2)n1,–,20.6 µM (active)
O=C(Nc1ccccn1)c1sc2ccc([N+](=O)[O-])cc2c1Cl,-9.59%,–
O=C(NCc1cccc(C(F)(F)F)c1)c1ccc2sc(COCCO)nc2c1,2.2%,–
Cc1noc(C)c1S(=O)(=O)Nc1cc(C(F)(F)F)ccc1N1CCOCC1,-15.2%,–
Cc1c(C(=O)NCc2ccccc2)cnn1-c1ccccc1,-2.59%,–
CN(C)c1cccc2ccccc12,12.3%,–
CCc1nn(CCCN2CCN(c3cccc(Cl)c3)CC2)c(=O)n1CCOc1ccccc1,–,6.51 µM (active)
CC(C)(C)C(=O)c1c(N)[nH]c(C(=O)c2ccccc2)c1-c1ccc(F)cc1,-12.2%,–
CC1CCN(C(=O)c2ccc(S(=O)(=O)Cc3cc(F)ccc3F)c([N+](=O)[O-])c2)CC1,–,14.6 µM (active)
Cc1ccc(C)c(NC(=S)NNC(=S)Nc2ccc(C(C)C)cc2)c1,-25.9%,–
CCOc1ncccc1C(=O)Nc1ccc(S(=O)(=O)Nc2nc(C)cc(C)n2)cc1,–,20.6 µM (active)
CC/C(C)=N/Nc1nc2sc3c(c2c(=O)[nH]1)CC(C)(C)OC3,0%,–

Compound,"activity change, negative = cytotoxicity",Potency
OCCc1ccc(NCCc2ccco2)cc1,20.5%,–
O=[N+]([O-])c1ccc(CN2CC(N3CCC(c4ccccc4)CC3)CS2(=O)=O)cc1 (centres undefined),-9.02%,–
CN(CC(=O)Nc1ccc(F)cc1)CC(=O)Nc1ccc(Cl)c(S(=O)(=O)N2CCOCC2)c1,16.4%,–
CCOC(=O)N(C)c1c(CC)nc2c(OCc3ccccc3C(=O)OC)cccn12,-2.06%,–
CC1=NN(C(=O)c2ccc(Br)cc2)C(O)(c2ccccc2)C1 (centres undefined),9.29%,–
CC(C)c1cc(C(=O)N(C)C2CCCN(Cc3ccccc3F)C2)n(C)n1 (centres undefined),-13.9%,–
COc1ccc(C(=O)N(C)Cc2ccc(OC)c(OC)c2OC)cc1S(=O)(=O)N1CCOCC1,-7.85%,–
COc1cccc(-c2nnc(SCC(=O)N3CCC(C)CC3)o2)c1,5.37%,–
CCC(C)NC(=O)Cn1nc(C(F)(F)F)c2c1CCC2 (centres undefined),4.8%,–
COc1ccc(C(=O)NNC(=S)NC(=O)c2ccccc2[N+](=O)[O-])cc1,0%,–
CCn1c(SCC(=O)Nc2nccs2)nnc1-c1ccco1,-3.3%,–
Cc1ccc2nc(NCCCNC(=O)c3cnccn3)c(C#N)cc2c1,0.0278%,–
CCOC(=O)c1cccc(NC(=O)CCc2c(C)nc3ncnn3c2C)c1,-2.85%,–
O=[n+]1c2c(n([O-])c3cc(Br)ccc31)CCC2,0%,–
O=C(c1cc(=O)c2ccccc2o1)N1CCN(c2ccccc2)CC1,-1.8%,–
O=C(COC(=O)c1ccccc1)Nc1cccc(S(=O)(=O)N2CCOCC2)c1,-1.3%,–
N#CCSc1nc2c(c(=O)n1Cc1ccccc1)C1(CCCC1)Cc1ccccc1-2,-15.3%,–
COc1ccc(OC)c(CNC(=O)C2CCCN(c3nc4ccccc4o3)C2)c1 (centres undefined),-14.5%,–
CCCCC(=O)N(C)c1c(CC)nc2c(OCc3ccc(S(C)(=O)=O)cc3)cccn12,-12.7%,–
Cc1cccc(N=C2NC(=O)/C(=C/c3cn(C)c4ccccc34)S2)c1,–,14.6 µM (active)
COC(=O)c1scc(-c2ccc(C)cc2)c1S(=O)(=O)Nc1cc(Cl)c(OC)cc1OC,-3.69%,–
O=S1(=O)CC(N2CCSCC2)CN1Cc1cn(Cc2cccc(Cl)c2)nn1 (centres undefined),12.2%,–
CC(OC(=O)c1cccnc1Cl)C(=O)NC1CCCCC1 (centres undefined),2.47%,–
COc1ccc(-c2csc(N3CCN(Cc4ccc5c(c4)OCO5)CC3)n2)cc1,–,13 µM (active)

Compound,"activity change, negative = cytotoxicity",Potency
CCOc1cccc2c1N[C@@H](c1ccc(C(=O)O)cc1)[C@H]1CC=C[C@@H]21,17.3%,–
O=C(Nc1ccc(F)cc1)c1ccc(S(=O)(=O)NCc2cccnc2)cc1,0%,–
Cc1cccc(C(=O)NCCc2nc3ccccc3n2Cc2ccccc2Cl)c1,-0.81%,–
O=C(OC1CC2CC1[C@H]1CCCCN1C2=O)N1CCOCC1 (some centres undefined),17.6%,–
CCCNC(=O)C1(C)CCN(Cc2csc(-c3ccc(Cl)cc3)n2)C1 (centres undefined),1.9%,–
CC1(C(=O)Nc2cccc3c2CCCC3)CCN1C(=O)C1(c2ccccc2)CC1 (centres undefined),-0.882%,–
COc1ccc(OC)c(C(=O)NC2CCCc3c2cnn3-c2cc(C)cc(C)c2)c1 (centres undefined),1.4%,–
O=C(Nc1nc2ccccc2s1)c1ccc2c(c1)OCO2,-25.4%,–
COc1ccccc1N1CCN(Cc2cc(OC)c3c(c2)OCO3)CC1,-7.05%,–
S=C(NCC1CCCO1)N1CCN(c2ccc(Cl)c(Cl)c2)CC1 (centres undefined),–,7.31 µM (active)
CCc1nc2c(OCCOc3ccccc3)cccn2c1N(C=O)Cc1ccc(OC)cc1,-23%,–
CC1(c2cccc(N)c2)OCCO1,14.4%,–
O=C1NC[C@H](CCCCN2C[C@H](Cc3ccccc3)N(Cc3ccccc3)C(=O)C2=O)N(CCc2ccc(O)cc2)C1=O,1.62%,–
CCN1CCCC1CNC(=O)c1ccc2c(c1)NC(=O)/C(=C\c1ccccc1F)S2 (centres undefined),-4.63%,–
Cc1nc(SCC(=O)N2CC(=O)Nc3ccccc32)c2c(C)c(C)sc2n1,-23.9%,–
CCOc1ccc(Nc2nc3c(S(=O)(=O)c4cccc(Cl)c4)nnn3c3ccsc23)cc1,1.29%,–
S=C(NCc1ccc(Cl)cc1)NC12CC3CC(CC(C3)C1)C2,–,16.4 µM (active)
CCS(=O)(=O)N1Cc2ccccc2CC1C(=O)Nc1nc2ccc(F)cc2s1 (centres undefined),–,14.6 µM (active)
COc1ccccc1-n1c(-c2cc(-c3ccco3)[nH]n2)n[nH]c1=S,2.88%,–
COc1ccc(NC(=O)C2(C)Cc3c(-c4ccc(C(N)=O)cc4)ccnc3O2)cc1 (centres undefined),-8.96%,–
C[C@H](CO)N1C[C@H](C)[C@@H](CN(C)C(=O)C2CCCCC2)OCc2cnnn2CCCC1=O,0%,–
COc1ccc(N(CC(=O)NCCc2ccc(Cl)cc2)S(=O)(=O)c2c(C)nn(C)c2C)cc1,-2.24%,–
O=C(O)CCCCCNc1ncnc2ccc(Br)cc12,-28.3%,–
CC(=O)Nc1ccc(SCC(=O)Nc2ccccc2Oc2ccccc2)cc1,–,4.61 µM (active)

Compound,"activity change, negative = cytotoxicity",Potency
O=[N+]([O-])c1c(NCCO)cc(Sc2nc3ccccc3s2)c2nonc12,-3.18%,–
O=C(CSc1nnc(-c2cccs2)n1Cc1ccccc1)N1CCc2ccccc2C1,0%,–
CCN(CC)S(=O)(=O)c1ccc(N(C)Cc2cccc(OC)c2OC)nc1,–,6.51 µM (active)
CCOC(=O)c1ccc2[nH]c3c(c2c1)CCCC3NC=O (centres undefined),-6.76%,–
Cc1cccc(-n2c(SCC(N)=O)nc3c(oc4ccccc43)c2=O)c1,-18.9%,–
CCOC(=O)[C@]12CCC=C1N(Cc1ccco1)C(=O)[C@H](CC(=O)NCc1cccc(C(F)(F)F)c1)C2,-5.43%,–
CCN1CCN(CCNC(=O)c2ccc3c(c2)NC(=O)/C(=C\c2cccc(Cl)c2)S3)CC1,16.5%,–
Cc1ccccc1NC(=O)c1cc(S(=O)(=O)Nc2cccc(C(=O)O)c2)ccc1Cl,28%,–
CN(Cc1cccnc1)C(=O)c1cc(COc2ccc3ncccc3c2)on1,–,5.17 µM (active)
CCc1nnc(NC(=O)c2ccco2)s1,27.7%,–
Cc1cc(-c2csc(N)n2)c(C)n1Cc1ccccc1,-1.04%,–
CCN(C(=O)CSc1nnc(-c2ccncc2)o1)c1ccccc1,2.6%,–
OC(c1ccccc1)c1nc(/C=C/c2ccc(C(F)(F)F)cc2)cs1 (centres undefined),20.1%,–
C=CCn1c(SCC(=O)NCc2ccccc2)nnc1-c1cc(Br)ccc1O,–,11.6 µM (active)
N#Cc1ccc(Oc2ccc(C(F)(F)F)cc2NC(=O)c2ccc(F)cc2)cc1,14.9%,–
COc1ccc(CC(=O)Nc2ccc3c(c2)CCC3)cc1S(=O)(=O)N1CCOCC1,0%,–
Cn1c(=O)[nH]c(=O)c2c1nc(CN(Cc1ccccc1)Cc1ccccc1)n2CCN1CCOCC1,–,6.51 µM (active)
COC(=O)c1ccccc1NC(=O)Cn1c(=O)cc(C)c2c(C)nn(-c3cccc(Cl)c3C)c21,3.13%,–
CCOc1ccccc1CNS(=O)(=O)c1cc(-c2cc(C)no2)ccc1C,-25.9%,–
O=C(NCc1ccc(F)cc1F)[C@@H]1CCCN1C(=O)[C@@H]1CCCN1C(=O)c1cccc(Cl)c1,-5.66%,–
CCn1c(Cc2ccccc2)nnc1SCC(=O)Nc1ccccc1,–,20.6 µM (active)
O=C(OCC(=O)N1CCCCCC1)c1cccc(Cl)c1Cl,1.14%,–
